# Data: PubChem BioAssay (NCATS)
# Several values for one entry are separate records, joined by “and”; a condition that tells them apart may be missing. Equal values may be shown once. Records with an inconclusive call do not appear. Where a call stands in place of a potency, no number is given. A number with no mark means an inactive call. Activity calls are given as the source filed them. Unless noted, calls follow the shape of the dose curve; as a rule, active = well fitted curve in the direction sought with a large enough effect; inconclusive = small, poorly fitted or top-dose-only effect, or another doubt; inactive = no such curve, though single readings can be large; an effect the other way counts as inactive or inconclusive. Where a SMILES comes first, the peptide text is derived from it. The star is where a group is joined. Hexanoyl = CCCCCC(=O)*; PhAc = O=C(Cc1ccccc1)*
# Molecular target: Cytochrome P450 2C9 (Homo sapiens) (UniProt P11712)
# Sequence (P11712 whole entry, looked up): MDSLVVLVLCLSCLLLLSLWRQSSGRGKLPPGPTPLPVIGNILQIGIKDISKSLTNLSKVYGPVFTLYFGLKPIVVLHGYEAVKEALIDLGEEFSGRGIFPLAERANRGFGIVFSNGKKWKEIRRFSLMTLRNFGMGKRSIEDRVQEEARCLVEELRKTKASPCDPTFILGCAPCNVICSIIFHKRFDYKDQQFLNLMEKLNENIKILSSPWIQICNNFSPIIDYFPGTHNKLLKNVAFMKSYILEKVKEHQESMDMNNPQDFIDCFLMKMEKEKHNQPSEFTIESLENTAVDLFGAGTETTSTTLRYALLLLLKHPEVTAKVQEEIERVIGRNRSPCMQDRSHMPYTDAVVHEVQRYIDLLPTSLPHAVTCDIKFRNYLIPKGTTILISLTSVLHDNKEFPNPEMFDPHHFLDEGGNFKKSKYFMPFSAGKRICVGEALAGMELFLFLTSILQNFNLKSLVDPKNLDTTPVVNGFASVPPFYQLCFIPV
# Test: Cytochrome P450 family 2 subfamily C member 9 (CYP2C9) small molecule antagonists: luciferase biochemical (cell-free) qHTS assay (AID 1645842; active = well fitted curve in the direction sought with a large enough effect in the repeat runs; an effect the other way counts as inactive or inconclusive; also: nearly all actives have a fitted effect of over 55% in size)
# Settings: P450-Glo CYP2C9 enzyme assay, luciferin luminescence; series mostly up to 57.4 µM
# How it was run: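 P450-Glo CYP2C9 system: proluciferin substrate with enzyme in mix containing 0.4% BSA, 10 min at room temperature, then NADPH regeneration solution added and incubated 1 h at 37C. Detection reagent stopped reaction; luminescence read after 20 min as RLU.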
# Potency is read from the fitted curve at half-maximal effect.
row,SMILES,Potency
1,c1ccc2c(Nc3nnc(-c4ccncc4)s3)cccc2c1,6.01 µM (active)
2,CCCCCC(=O)N1CCC[C@H]1C(=O)N[C@@H](Cc1ccc(O)cc1)C(=O)OC (Hexanoyl-Pro-Tyr-OMe),2.39 µM (active)
3,CCNC(=O)C1CC(F)(c2ccc(CN3CCCC3)c(F)c2)C1 (stereo not given),inactive
4,O=C(NC1Cc2ccccc2N(C[C@@H](O)CO)C1=O)c1cc2cc(Cl)sc2[nH]1 (stereo not given in full),21.3 µM (active)
5,Cc1cc(C)c2nc(-c3ccccn3)cc(C(=O)Nc3ccc(S(=O)(=O)Nc4onc(C)c4C)cc3)c2c1,26.8 µM (active)
6,COc1ccc(NC(=O)c2ccc(-c3ccc(C(N)=O)cc3C)cc2)cc1N1CCN(C)CC1,inactive
7,CC(C)(C)NS(=O)(=O)c1ccc(-c2ccc3[nH]nc(N)c3c2)cc1,13.5 µM (active)
8,CCCCC(=O)N1c2ccccc2NC2=C(C(=O)CCC2)C1c1ccccc1Cl (stereo not given),12 µM (active)
9,NCCCCN(Cc1nc2ccccc2[nH]1)[C@H]1CCCc2cccnc21,6.74 µM (active)
10,Cc1ccc(-c2c(-c3nn(C)c4ncnc(N5CCC(N6CCCCC6)C5)c34)cnn2C)cc1 (stereo not given),19 µM (active)
11,CC(CNS(=O)(=O)C(C)C)c1ccc(-c2ccc(C#N)cc2)cc1 (stereo not given),inactive
12,COc1cccc(C(=O)NCCNc2nc3cc(C)cc(C)c3cc2C#N)c1,1.69 µM (active)
13,CC[C@@H](Nc1c(Nc2cccc(C(=O)N(C)C)c2O)c(=O)c1=O)c1ccc(C)o1,2.39 µM (active)
14,CCCN(CCN1CCN(c2ccccc2OC)CC1)C1CCc2ncsc2C1 (stereo not given),inactive
15,Cc1[nH]c2ccccc2c1CC(=O)N[C@@H](Cc1ccccc1)C(=O)N(C)c1ccccc1,9.52 µM (active)
16,CC1(C)CC=C(c2cnc3ccccc3c2)c2cc(C(=O)Nc3ccc(C(=O)O)cc3)ccc21,21.3 µM (active)
17,NC1=NC2(c3cc(NC(=O)c4ccc(F)cn4)ccc3F)COCC2CS1 (stereo not given),9.52 µM (active)
18,Cc1cc(CNC(=O)c2cc(C(=O)NCc3ccc(F)c(C)c3)ncn2)ccc1F,inactive
19,O=C(c1ccc(Cl)c([N+](=O)[O-])c1)N1CCN(c2ccccc2F)CC1,2.68 µM (active)
20,CN1C(=O)N(c2cc(Cl)cc(Cl)c2)C(=O)[C@@]1(C)Cc1ccc(Br)cc1,3.38 µM (active)

# Tested on: not listed separately
# Test: Primary qHTS for inhibitors of nuclear receptor binding SET domain protein 2 (NSD2) in an isogenic RCH-ACV NSD2 p.E1099K mutant (9B) (AID 1645876); also: nearly all actives have a fitted effect of over 70% in size
# Settings: RCH-ACV (leukaemia line) NSD2 E1099K (9B) viability, CellTiter-Glo, 72 h; series mostly up to 44.9 µM
SMILES,Potency,"activity change, negative = viability loss"
O=C(O)Cn1nnc(-c2ccc(CN(CCCCOc3ccc(CN4CCCC4)cc3)CCc3ccccc3)cc2)n1,inactive,–
c1ccc2c(Nc3nnc(-c4ccncc4)s3)cccc2c1,inactive,–
CCCCCC(=O)N1CCC[C@H]1C(=O)N[C@@H](Cc1ccc(O)cc1)C(=O)OC (Hexanoyl-Pro-Tyr-OMe),inactive,–
CCNC(=O)C1CC(F)(c2ccc(CN3CCCC3)c(F)c2)C1 (stereo not given),inactive,–
CC(C)c1c(NC(=O)Nc2ccc(Cl)cc2)c(=O)n(-c2ccccc2)n1C,inactive,–
COc1cc(Nc2nc3c(s2)CCCC3c2ccccc2)ccc1-n1cnc(C)c1 (stereo not given),–,-1.48% [at 9.23 µM]
FC(F)(F)Oc1ccc(-c2ccc3nnc(C(F)(F)F)n3c2)cc1,inactive,–
O=C(Nc1ccc(N2CCC(C(=O)N3CCOCC3)CC2)cc1)c1cnc(Oc2ccccc2)nc1,inactive,–
Cc1ccc(-c2c(-c3nn(C)c4ncnc(N5CCC(N6CCCCC6)C5)c34)cnn2C)cc1 (stereo not given),inactive,–
Cc1cc(OCCN2CCOCC2)nn1-c1ccc2ccccc2c1,inactive,–
CC[C@@H](Nc1c(Nc2cccc(C(=O)N(C)C)c2O)c(=O)c1=O)c1ccc(C)o1,inactive,–
COc1cnc(-n2cnc(C)n2)c2[nH]cc(C(=O)C(=O)N3CCN(C(=O)c4ccccc4)CC3)c12,inactive,–
COc1ccc(N2CCN(CCCNC(=O)Cn3c(=O)c4cccn4c4c(C)ccnc43)CC2)cc1,inactive,–
CCCN(CCN1CCN(c2ccccc2OC)CC1)C1CCc2ncsc2C1 (stereo not given),inactive,–
Cc1occc1C(=O)n1ccnc1,inactive,–
NC1=NC2(c3cc(NC(=O)c4ccc(F)cn4)ccc3F)COCC2CS1 (stereo not given),inactive,–
Cc1ncc(NC(=O)c2ccc(CN3CCN(C)CC3)c(C(F)(F)F)c2)cc1Nc1nccc(-c2cccnc2)n1,7.28 µM (active) and 5.9 µM (active),–
Cc1cc(CNC(=O)c2cc(C(=O)NCc3ccc(F)c(C)c3)ncn2)ccc1F,inactive,–
CCOC(=O)CNC(=O)[C@@H]1CCCN1C(=O)Cc1ccccc1 (PhAc-Pro-Gly-OEt),inactive,–
CCc1nn(CCO)c(CC)c1Oc1cc(C#N)cc(C#N)c1,inactive,–
Fc1ccc(-c2c3cccc(C(F)(F)F)c3nn2Cc2ccc(F)cc2Cl)cc1,inactive,–
O=C(CCCCC1CCCCC1)N1CCC(c2cnc[nH]2)CC1,23 µM (active),–
FC(F)(F)c1nnc2c(Sc3ccccc3)nc3ccc(Cl)cc3n12,4.09 µM (active),–
NC(N)=NCCC[C@H](NC(=O)c1sccc1NS(=O)(=O)c1cccc2nsnc12)C(=O)O,inactive,–
COc1ccnc2[nH]cc(C(=O)C(=O)N3CCN(C(=O)c4ccccc4)CC3C)c12 (stereo not given),inactive,–
